Screens from PubChem.
This is one part of a sample in which hits are shown more often than they occur.
Dicer inh = human Dicer pre-microRNA cleavage inhibition; Q9UPY3; cat-ELCCA pre-miR-21 Dicer processing, chemiluminescence; hits give high values; z-score at 25 µM; 47,000 tested, 6% active; AID 1347074; in the data active = z-score above about 3, passing the limit was not always enough;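 note: plate controls were vehicle for no effect and no enzyme for full effect; higher signal means more uncleaved substrate so more Dicer inhibition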
Target sequence (Q9UPY3 whole entry, looked up): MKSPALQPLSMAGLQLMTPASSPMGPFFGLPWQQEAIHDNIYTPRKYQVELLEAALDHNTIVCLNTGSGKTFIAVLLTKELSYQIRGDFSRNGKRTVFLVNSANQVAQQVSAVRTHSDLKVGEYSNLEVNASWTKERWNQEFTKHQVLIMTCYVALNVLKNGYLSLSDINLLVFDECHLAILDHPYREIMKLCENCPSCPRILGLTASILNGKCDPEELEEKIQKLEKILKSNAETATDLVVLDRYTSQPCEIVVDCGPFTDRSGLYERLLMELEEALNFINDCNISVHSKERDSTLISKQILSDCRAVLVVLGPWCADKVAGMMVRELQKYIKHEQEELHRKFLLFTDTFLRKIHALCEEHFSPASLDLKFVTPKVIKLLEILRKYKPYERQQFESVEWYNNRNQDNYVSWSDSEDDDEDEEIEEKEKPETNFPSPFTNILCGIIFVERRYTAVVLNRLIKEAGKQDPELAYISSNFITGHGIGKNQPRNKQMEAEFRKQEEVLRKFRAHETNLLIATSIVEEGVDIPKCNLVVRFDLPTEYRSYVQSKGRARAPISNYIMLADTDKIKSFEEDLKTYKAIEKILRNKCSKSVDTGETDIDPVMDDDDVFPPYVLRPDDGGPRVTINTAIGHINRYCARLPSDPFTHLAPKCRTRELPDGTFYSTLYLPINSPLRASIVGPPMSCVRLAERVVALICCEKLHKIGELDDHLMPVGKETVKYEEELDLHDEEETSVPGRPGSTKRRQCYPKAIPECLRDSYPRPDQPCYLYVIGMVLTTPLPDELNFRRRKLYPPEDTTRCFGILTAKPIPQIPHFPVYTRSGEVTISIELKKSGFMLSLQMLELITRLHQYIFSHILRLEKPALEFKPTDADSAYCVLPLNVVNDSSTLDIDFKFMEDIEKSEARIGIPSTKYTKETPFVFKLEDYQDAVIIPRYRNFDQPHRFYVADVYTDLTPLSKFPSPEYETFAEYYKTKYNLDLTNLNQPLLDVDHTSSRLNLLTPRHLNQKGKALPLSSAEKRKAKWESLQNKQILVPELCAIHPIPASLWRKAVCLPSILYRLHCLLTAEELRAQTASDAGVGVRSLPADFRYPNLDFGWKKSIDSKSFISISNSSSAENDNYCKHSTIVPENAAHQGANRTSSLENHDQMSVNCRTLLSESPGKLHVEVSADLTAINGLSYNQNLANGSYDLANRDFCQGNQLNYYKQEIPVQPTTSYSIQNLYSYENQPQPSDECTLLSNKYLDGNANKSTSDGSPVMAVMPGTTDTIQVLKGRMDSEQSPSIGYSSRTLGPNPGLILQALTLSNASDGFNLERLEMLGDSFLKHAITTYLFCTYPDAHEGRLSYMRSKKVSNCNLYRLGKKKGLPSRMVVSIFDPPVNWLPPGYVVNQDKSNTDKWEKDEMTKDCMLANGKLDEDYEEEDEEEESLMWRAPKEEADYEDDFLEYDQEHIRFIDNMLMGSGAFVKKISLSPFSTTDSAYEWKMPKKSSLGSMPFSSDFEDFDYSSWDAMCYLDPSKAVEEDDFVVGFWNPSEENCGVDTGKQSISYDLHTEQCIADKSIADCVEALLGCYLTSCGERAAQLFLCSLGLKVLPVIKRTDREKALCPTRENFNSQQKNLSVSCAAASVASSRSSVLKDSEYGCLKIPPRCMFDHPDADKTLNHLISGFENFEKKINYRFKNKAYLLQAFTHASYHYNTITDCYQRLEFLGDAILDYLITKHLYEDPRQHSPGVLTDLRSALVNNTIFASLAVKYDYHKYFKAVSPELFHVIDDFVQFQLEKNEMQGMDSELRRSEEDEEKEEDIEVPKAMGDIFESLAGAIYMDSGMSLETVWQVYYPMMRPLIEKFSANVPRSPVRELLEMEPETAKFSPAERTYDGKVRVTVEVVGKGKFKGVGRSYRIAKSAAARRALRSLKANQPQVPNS
Numbers without * were called inactive.

SMILES	Dicer inh
CCOC(=O)c1sc(SC)c2c1CC(c1ccccc1)CC2=O (configuration not stated)	3.7*
c1ccc(Cc2noc(-c3ccccc3)n2)cc1	1
CCOC(=O)c1c(SC)nc2ccc(Cl)cc2c1N1CCCCCC1	-1.4
CCCOC(=O)C1=C(C)NC2=C(C(=O)CC(c3cccs3)C2)C1c1ccc(F)cc1 (configuration not stated)	2.8
CCOC(=O)/C(C#N)=C/c1ccc([N+](=O)[O-])s1	-0.25
Cc1ccccc1CN1C(=O)C(O)(CC(=O)c2cccnc2)c2cc(Cl)ccc21 (configuration not stated)	2.4
O=C(COc1ccccc1Br)Nc1ccc2c(c1)OCO2	1
Cc1ccc(C(=O)Nc2ccc(Oc3ccc(NC(=O)c4ccc(C)cc4)cc3)cc2)cc1	-0.5
CCOC(=O)c1cn2nc(Oc3ccc(CC(C)=O)cc3)ccc2n1	0.9
CC(=O)/C(N=Nc1c(F)cccc1F)=C(\C)O	3.4*
CCCCCCCNC1CC(=O)N(c2ccc(Cl)cc2)C1=O (configuration not stated)	-0.55
O=C(O)CCCCCN1C(=O)C2C3c4ccccc4C(c4ccccc43)C2C1=O (configuration not stated)	-0.96
c1ccc2sc(SCCCN3CCCCC3)nc2c1	-0.7
Nc1cccc(CCc2nc3cc4ccccc4cc3[nH]2)c1	6.9*
Cc1ccc(C(=O)O)cc1N1C(=O)CCC1=O	4.7*
O=C(Nc1sccc1-n1cccc1)NC1Cc2ccccc2C1	-1.1
COCCOC(=O)C1=C(C)NC2=C(C(=O)CCC2)C1c1ccc(C)s1 (configuration not stated)	1
COC(=O)c1sc2scc(C)c2c1C	-3.2
Cc1ccc2nc(-c3ccc(C)c(NC(=O)c4ccc([N+](=O)[O-])o4)c3)oc2c1	4.1*
Cc1ccccc1-c1nc2cc(NCc3cccs3)ccc2o1	8.2*
CCC(C)NC(=O)CN1C(=O)c2cccc3cccc1c23 (configuration not stated)	0.41
O=C1CC(Nc2ccccc2)C(=O)N1c1ccc(N2CCOCC2)cc1 (configuration not stated)	-0.25
COC(=O)C1=C(C)NC2=C(C(=O)c3ccccc32)C1c1ccc(OC)c(Cl)c1 (configuration not stated)	-1.5
COc1ccc(-c2nnc3c4ccccc4c(C)nn23)cc1S(=O)(=O)N(C)C1CCCCC1	0.88
CNS(=O)(=O)c1cc(-c2nnc3c4ccccc4c(C)nn23)ccc1OC	1.6
SMILES	Dicer inh
Cc1ccc(C)c(CSc2nc(C3CCCCC3)c(C#N)c(=O)[nH]2)c1	4.3*
Cc1ccc(S(=O)(=O)NCc2ccc3c(c2)OCO3)cc1C	0.26
O=C(CCc1ccc(O)cc1)NNC(=S)Nc1ccc(Cl)c(Cl)c1	0.05
O=C(CC1(O)C(=O)Nc2ccccc21)c1ccc(Br)cc1 (configuration not stated)	0.37
CCN(C(=O)c1ccc([N+](=O)[O-])o1)c1ccccc1	1.4
CC(C)Nc1nc(NC(C)C)nc(N(C)C#N)n1	7*
O=[N+]([O-])C1=Cc2c(ccc3ccccc23)OC1c1c(Cl)cccc1Cl (configuration not stated)	-0.42
CC(C)(C)c1nc2sc3c(c2c(=O)[nH]1)CCCC3	5.3*
c1ccc(-c2cc3ccccn3c2)cc1	0.48
CCCN1C(=O)C(O)(CC(=O)c2ccco2)c2ccccc21 (configuration not stated)	0.02
COc1ccc(C2Oc3ccccc3C3CC(c4ccccc4O)=NN32)cc1OC (configuration not stated)	4.8*
CSC/C(N)=N/S(=O)(=O)c1ccc(Cl)cc1	0.22
Cc1ccc(-n2nc(C)c3c(C(F)(F)F)cc(-c4ccco4)nc32)cc1	0.87
N#Cc1c(-c2ccc(F)cc2)c2c([nH]c1=O)-c1ccccc1SC2	3.5*
COC(=O)c1ccc(-c2cccs2)nc1C	-0.08
Cn1cnnc1SCC(=O)Nc1nc2ccccc2s1	2.8
O=C(C1c2ccccc2Oc2ccccc21)N1CCN(c2ccc(F)cc2)CC1	2.5
CCOC(=O)CSc1nc(SCC(=O)OCC)c2c3c([nH]c2n1)CCCC3	2.7
COC(=O)c1c(OC)ccc(N=CNO)c1OC	-0.69
O=C(CSc1ncn[nH]1)Nc1ncccn1	0.99
CCCCCOc1ccc(C2c3c(oc4ccccc4c3=O)C(=O)N2c2nnc(C)s2)cc1 (configuration not stated)	-0.69
COc1ccc(OC)c(Sc2ccc([N+](=O)[O-])cc2)c1	4.5*
CCOC(=O)c1c(NC(=O)CCC(=O)OC)sc2c1CCCC2	-1.2
COCc1cc(=O)[nH]c(/N=C(\N)Nc2ccccc2OC)n1	1.4
CC1=C(C(=O)OCCc2ccccc2)C(c2ccccc2Br)C2=C(CCCC2=O)N1 (configuration not stated)	-0.45
SMILES	Dicer inh
COC(=O)c1sc(-c2ccc(Cl)cc2)cc1NC(=O)c1cccnc1Oc1ccccc1	1.9
CCOC(=O)COc1ccc2c(=O)c(Oc3ccc(OC)cc3)coc2c1	0.03
N/C(=N/O)c1nccnc1Sc1ccc(Cl)cc1	-1.7
CC(=O)N1CCC(=O)Nc2ccccc21	-0.11
COC(=O)C(C)(C)S(=O)(=O)c1ccc(C(F)(F)F)cn1	-0.28
N#C/C(=N\Nc1cc(C(F)(F)F)cc(C(F)(F)F)c1)S(=O)(=O)c1cccs1	0.92
Cn1nc(CC(=O)O)c2ccccc2c1=O	2.2
CCCC(CCC(=O)Nc1nncs1)C(=O)O (configuration not stated)	0.64
Cc1ccc(-c2nnc3c4c5c(sc4ncn23)CCCC5)cc1	0.37
CN(C)CCCNc1ncnc2c1sc1nc3c(cc12)COC(C)(C)C3	0.49
CC1CCc2c(sc(NC(=O)Nc3ccc(Cl)cc3)c2C(N)=O)C1 (configuration not stated)	1.6
CN1C(=O)C(O)(CC(=O)c2ccc(C(C)(C)C)cc2)c2ccccc21 (configuration not stated)	0.59
CC1(C)c2ccccc2N(CCC(N)=O)C12C=Cc1c(ccc3ccccc13)O2 (configuration not stated)	-0.13
Cn1c(SCC#N)nnc1-c1ccc(C(C)(C)C)cc1	-1.5
Cc1cc(C)nc(Nc2nc3ccccc3[nH]2)n1	3.7*
Brc1ccc(CN2CCN(Cc3c[nH]c4ccccc34)CC2)cc1	2.7
O/N=C1/c2ccccc2CCC1Cn1ccnc1 (configuration not stated)	-0.24
COc1ccc2c(c1)CCCN2C(=O)c1sc2ccccc2c1Cl	-1.1
CC1=C(C(=O)OC2CCCCC2)C(c2coc3ccc(Cl)cc3c2=O)C2=C(CC(C)(C)CC2=O)N1 (configuration not stated)	2.4
Cc1c(C(=O)/C=C/N(C)C)sc(=S)n1CCc1ccc(Cl)cc1	3.2*
O=C(CCSc1nnc(NC(=O)Cn2c(=O)oc3ccccc32)s1)Nc1ccccc1	2.6
CSc1ncc(-c2n[nH]c(=S)n2C)n1C	-1.5
Cc1ccc2ccc(C(Nc3cccc(Cl)c3)c3ccccn3)c(O)c2n1 (configuration not stated)	-2.1
CCSCCOC(=O)C1=C(C)NC2=C(C(=O)CC(c3ccccc3)C2)C1c1ccc(F)cc1 (configuration not stated)	-0.88
CCOC(=O)c1sc(-c2ccc(C)cc2)nc1O	-0.32
SMILES	Dicer inh
COc1ccc(C2=NN3C(C2)c2ccccc2OC3c2ccncc2)cc1OC (configuration not stated)	1.2
Cc1ccc(NC(=O)C2Sc3nnc(C)n3NC2c2ccc(Cl)cc2)c(C)c1 (configuration not stated)	0.35
CCOC(=O)C1=C(C(=O)OCC)SC(=C2C(=S)C(C)(C)Nc3cc(C)ccc32)S1	0.28
CSCCC(C(=O)N1CCCCC1)N1C(=O)C2C3c4ccccc4C(c4ccccc43)C2C1=O (configuration not stated)	0.37
O=C1c2oc3ccccc3c(=O)c2C(c2cccc(O)c2)N1c1nccs1 (configuration not stated)	-0.1
CC1CCN(C(=O)Cn2cnc3c2c(=O)n(C)c(=O)n3C)CC1	3.1*
Cc1[nH]c2ccccc2c1C(=O)CSc1nnc(-c2ccco2)n1C	2.9
Nc1nc(-c2cccnc2)nn1C(=O)Cc1ccccc1	8.2*
COC(=O)C1=C(C)NC2=C(C(=O)CC(C)(C)C2)C1c1ccc(C)s1 (configuration not stated)	0.13
COC(=O)C1=NOC2C(=O)N(c3ccc(OC)cc3)C(=O)C12 (configuration not stated)	1
CC(=O)OC[C@H](OC(C)=O)[C@H](OC(C)=O)[C@@H](CNC(=O)c1ccc(C)c(C)c1)OC(C)=O	0.91
Clc1ccc(CSc2ncc(-c3ccc(Cl)cc3)[nH]2)cc1	0.75
